# According to the supplement of paper PMC6555819:
# Experiments:
# Assay in all cases: PBM binding z-score (relative to random genomic background probes); higher = stronger binding; sequences stand for … in GC…GCGATTGACAGCGTAGAATGAAGG
# [1] = test system: RARb homodimer (NR concentration 270 nM)
# How it was run: (§1)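 Antibodies against each partner of ligand-free nuclear receptor dimers (one per run) detected binding on custom Agilent 4×180K protein-binding microarrays after 1 h incubation. The double-stranded probes had 34-nt variable regions carrying direct-repeat seeds, single-nucleotide variants, half-site ablations and random human genomic background sequences. Binding z-scores, from regression-normalized fluorescence, use the random background probes as reference.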
# [2] = test system: RARg:RXRa (NR concentration 270 nM, RXRa partner concentration 90 nM)
# How it was run: as §1
# [3] = test system: RARg homodimer (NR concentration 270 nM)
# How it was run: as §1
# [4] = test system: RXRa DBDmut IVT, anti-RXR (DBD mutation: RXRa K156A/R161A, NR concentration 90 nM)
# How it was run: as §1
# [5] = test system: RXRa homodimer (NR concentration 180 nM)
# How it was run: as §1
# [6] = test system: THRa:RXRa (NR concentration 90 nM, RXRa partner concentration 90 nM)
# How it was run: as §1
# [7] = test system: THRa homodimer (NR concentration 90 nM)
# How it was run: as §1
# [8] = test system: VDR homodimer (NR concentration 270 nM)
# How it was run: as §1
sequence,measurement,setting,value
ATCGAAAGGTCTTGAGGTGAGTATACAGAAAGGC,PBM binding z-score,[1],1.41
same,PBM binding z-score,[2],1.77
same,PBM binding z-score,[3],1.87
same,PBM binding z-score,[4],-0.483
same,PBM binding z-score,[5],1.48
same,PBM binding z-score,[6],2.34
same,PBM binding z-score,[7],1.21
same,PBM binding z-score,[8],-0.0653
ATCTCTAGGTAACACGTTCAGTGAAAGAGAGGAC,PBM binding z-score,[1],0.49
same,PBM binding z-score,[2],0.475
same,PBM binding z-score,[3],0.586
same,PBM binding z-score,[4],-0.0545
same,PBM binding z-score,[5],0.391
same,PBM binding z-score,[6],0.954
same,PBM binding z-score,[7],0.748
same,PBM binding z-score,[8],0.453
CCTAGTTGGTCAATGTCACACACGCTATAGGTAC,PBM binding z-score,[1],1.52
same,PBM binding z-score,[2],1.07
same,PBM binding z-score,[3],1.59
same,PBM binding z-score,[4],1.04
same,PBM binding z-score,[5],0.701
same,PBM binding z-score,[6],0.639
same,PBM binding z-score,[7],0.635
same,PBM binding z-score,[8],0.802
ACAGACAGGTGAGTGAACGTAACTCAGCTGGACG,PBM binding z-score,[1],-0.371
same,PBM binding z-score,[2],-0.0638
same,PBM binding z-score,[3],0.417
same,PBM binding z-score,[4],-0.336
same,PBM binding z-score,[5],0.275
same,PBM binding z-score,[6],-0.437
same,PBM binding z-score,[7],-0.967
same,PBM binding z-score,[8],-0.683
CTACCAAGGTGAACAAGGTCGCTGATTACTATTC,PBM binding z-score,[1],2.04
same,PBM binding z-score,[2],1.88
same,PBM binding z-score,[3],1.55
same,PBM binding z-score,[4],0.77
same,PBM binding z-score,[5],1.8
same,PBM binding z-score,[6],3.28
same,PBM binding z-score,[7],1.81
same,PBM binding z-score,[8],1.27
CAAACTTGGTCAAGGTCAAAGTCGGTTTGTGCCA,PBM binding z-score,[1],4.26
same,PBM binding z-score,[2],4.46
same,PBM binding z-score,[3],4.37
same,PBM binding z-score,[4],2.33
same,PBM binding z-score,[5],4.72
same,PBM binding z-score,[6],3.92
same,PBM binding z-score,[7],3.4
same,PBM binding z-score,[8],3.32
GAAACGAGGGCAAGTTGATAGCAGAGTTTGATGG,PBM binding z-score,[1],1.68
same,PBM binding z-score,[2],1.6
same,PBM binding z-score,[3],1.94
same,PBM binding z-score,[4],2.43
same,PBM binding z-score,[5],1.02
same,PBM binding z-score,[6],1.41
same,PBM binding z-score,[7],0.0214
same,PBM binding z-score,[8],1.97
ATATGTAGGTTAGCTGGGGTCAATCAGACTAGGC,PBM binding z-score,[1],3.82
same,PBM binding z-score,[2],4.3
same,PBM binding z-score,[3],3.37
same,PBM binding z-score,[4],1.26
same,PBM binding z-score,[5],5.42
same,PBM binding z-score,[6],5.12
same,PBM binding z-score,[7],2.82
same,PBM binding z-score,[8],3.44
AGAATGAGGTTACCAAAGCTCAGGGAAACGCTTG,PBM binding z-score,[1],0.544
same,PBM binding z-score,[2],1.91
same,PBM binding z-score,[3],1.54
same,PBM binding z-score,[4],1.04
same,PBM binding z-score,[5],2.62
same,PBM binding z-score,[6],2.83
same,PBM binding z-score,[7],0.864
same,PBM binding z-score,[8],-0.0119
CAGCCTAGGTCAGGGCCAGTTTAGGAGGAACGTT,PBM binding z-score,[1],2.63
same,PBM binding z-score,[2],3.06
same,PBM binding z-score,[3],3.48
same,PBM binding z-score,[4],0.133
same,PBM binding z-score,[5],1.63
same,PBM binding z-score,[6],2.2
same,PBM binding z-score,[7],0.659
same,PBM binding z-score,[8],-0.142
AGAACGAGGGGAATGAGTTGATAGCACGGGTGGC,PBM binding z-score,[1],0.0648
same,PBM binding z-score,[2],0.0895
same,PBM binding z-score,[3],0.0667
same,PBM binding z-score,[4],0.224
same,PBM binding z-score,[5],0.437
same,PBM binding z-score,[6],0.0318
same,PBM binding z-score,[7],-0.151
same,PBM binding z-score,[8],0.812
CCTACTGGGCCAAAGTCATTGATCAGTCAAAGCA,PBM binding z-score,[1],-0.0618
same,PBM binding z-score,[2],-0.124
same,PBM binding z-score,[3],-0.109
same,PBM binding z-score,[4],-0.332
same,PBM binding z-score,[5],-0.525
same,PBM binding z-score,[6],-0.226
same,PBM binding z-score,[7],-0.645
same,PBM binding z-score,[8],-0.635
TCTAGCAGGCCAGAGAGTCACTCAAGAGGTACGG,PBM binding z-score,[1],-0.56
same,PBM binding z-score,[2],-0.0784
same,PBM binding z-score,[3],-0.0814
same,PBM binding z-score,[4],-0.229
same,PBM binding z-score,[5],0.33
same,PBM binding z-score,[6],-0.304
same,PBM binding z-score,[7],-1.31
same,PBM binding z-score,[8],-0.865
CGAACTAGGTTAGAACAGGACAGTGAAGGATGAT,PBM binding z-score,[1],0.456
same,PBM binding z-score,[2],0.384
same,PBM binding z-score,[3],0.607
same,PBM binding z-score,[4],0.0179
same,PBM binding z-score,[5],0.171
same,PBM binding z-score,[6],1.92
same,PBM binding z-score,[7],-0.166
same,PBM binding z-score,[8],-0.137
CGTCCAAGGTCAAAGTTCAGTGAAGAGATGACGG,PBM binding z-score,[1],4.6
same,PBM binding z-score,[2],7.44
same,PBM binding z-score,[3],7.1
same,PBM binding z-score,[4],4.25
same,PBM binding z-score,[5],8.84
same,PBM binding z-score,[6],4.31
same,PBM binding z-score,[7],1.92
same,PBM binding z-score,[8],4.39
ACTATTAGATGAGACGAGGGCAACCGATAGGTTG,PBM binding z-score,[1],1.3
same,PBM binding z-score,[2],0.879
same,PBM binding z-score,[3],1.09
same,PBM binding z-score,[4],0.518
same,PBM binding z-score,[5],0.632
same,PBM binding z-score,[6],1.42
same,PBM binding z-score,[7],0.659
same,PBM binding z-score,[8],0.77
CCTCCAAGGTCAATGCTAGGTCAGTGAAAGCATT,PBM binding z-score,[1],5.1
same,PBM binding z-score,[2],7.37
same,PBM binding z-score,[3],6.33
same,PBM binding z-score,[4],3.35
same,PBM binding z-score,[5],4.78
same,PBM binding z-score,[6],4.47
same,PBM binding z-score,[7],2.91
same,PBM binding z-score,[8],2.71
CCTTACGGGTCACTCCAGGTGATAGCATCGGAGT,PBM binding z-score,[1],2.96
same,PBM binding z-score,[2],4.43
same,PBM binding z-score,[3],4.29
same,PBM binding z-score,[4],1.6
same,PBM binding z-score,[5],4.45
same,PBM binding z-score,[6],4.81
same,PBM binding z-score,[7],0.559
same,PBM binding z-score,[8],1.16
AGTCAATGTTCACTAGGTAACGTAAGATTCAGCT,PBM binding z-score,[1],0.00708
same,PBM binding z-score,[2],0.177
same,PBM binding z-score,[3],0.455
same,PBM binding z-score,[4],0.313
same,PBM binding z-score,[5],0.0273
same,PBM binding z-score,[6],0.29
same,PBM binding z-score,[7],0.282
same,PBM binding z-score,[8],-0.164
CGAACGAGGCCATGAGTTGATAGCAAATGCCGAT,PBM binding z-score,[1],0.354
same,PBM binding z-score,[2],0.599
same,PBM binding z-score,[3],0.821
same,PBM binding z-score,[4],0.851
same,PBM binding z-score,[5],0.328
same,PBM binding z-score,[6],0.837
same,PBM binding z-score,[7],-0.151
same,PBM binding z-score,[8],0.777
TAGCCTAGGGCATGCGGGCCAGTATAGTGTCGGC,PBM binding z-score,[1],0.409
same,PBM binding z-score,[2],0.0659
same,PBM binding z-score,[3],0.455
same,PBM binding z-score,[4],-1.55
same,PBM binding z-score,[5],-0.233
same,PBM binding z-score,[6],-0.465
same,PBM binding z-score,[7],-1.1
same,PBM binding z-score,[8],-0.907
TCTATTAGTTCAAGGGCAACCGACGAGTCCGTTT,PBM binding z-score,[1],2.81
same,PBM binding z-score,[2],2.08
same,PBM binding z-score,[3],2.62
same,PBM binding z-score,[4],2.6
same,PBM binding z-score,[5],1.58
same,PBM binding z-score,[6],1.92
same,PBM binding z-score,[7],1.36
same,PBM binding z-score,[8],3.41
CCTCGGAGGACAGAACGTCAGAGCTGTCCGCTTT,PBM binding z-score,[1],-0.587
same,PBM binding z-score,[2],-0.462
same,PBM binding z-score,[3],-0.0228
same,PBM binding z-score,[4],-0.411
same,PBM binding z-score,[5],-1.12
same,PBM binding z-score,[6],-0.532
same,PBM binding z-score,[7],-0.473
same,PBM binding z-score,[8],-0.816
ATCTCTAGGTAAAGTTCAGTGATAGATCGATAGA,PBM binding z-score,[1],2.44
same,PBM binding z-score,[2],2.15
same,PBM binding z-score,[3],2.58
same,PBM binding z-score,[4],1.56
same,PBM binding z-score,[5],1.42
same,PBM binding z-score,[6],1.2
same,PBM binding z-score,[7],0.236
same,PBM binding z-score,[8],2.09
GCAGACAGGTGTAACGCAGGTAACTCAGGGTGGC,PBM binding z-score,[1],-0.771
same,PBM binding z-score,[2],-0.375
same,PBM binding z-score,[3],-0.631
same,PBM binding z-score,[4],-0.861
same,PBM binding z-score,[5],-0.21
same,PBM binding z-score,[6],0.816
same,PBM binding z-score,[7],-0.935
same,PBM binding z-score,[8],-0.598
CCTGACGGGTCACTCCAGGTTATAGCATCGGAGT,PBM binding z-score,[1],2.89
same,PBM binding z-score,[2],3.82
same,PBM binding z-score,[3],3.7
same,PBM binding z-score,[4],1.04
same,PBM binding z-score,[5],3.59
same,PBM binding z-score,[6],5.04
same,PBM binding z-score,[7],0.311
same,PBM binding z-score,[8],1.27
AGCGAAAGGTCGTGAGGTGAGTATACAGAAAGGC,PBM binding z-score,[1],3.19
same,PBM binding z-score,[2],4.63
same,PBM binding z-score,[3],3.87
same,PBM binding z-score,[4],0.985
same,PBM binding z-score,[5],5.33
same,PBM binding z-score,[6],3.46
same,PBM binding z-score,[7],1.27
same,PBM binding z-score,[8],0.74
GCTAGCATGCCATTTGGGTCACTCAATGACGGGC,PBM binding z-score,[1],1.77
same,PBM binding z-score,[2],0.756
same,PBM binding z-score,[3],0.805
same,PBM binding z-score,[4],-0.283
same,PBM binding z-score,[5],0.99
same,PBM binding z-score,[6],1.69
same,PBM binding z-score,[7],0.874
same,PBM binding z-score,[8],0.0275
CAAACTAGGTCGCCGGAAGGTCAAAGTCCGCATG,PBM binding z-score,[1],4.43
same,PBM binding z-score,[2],6.47
same,PBM binding z-score,[3],4.32
same,PBM binding z-score,[4],1.22
same,PBM binding z-score,[5],4.39
same,PBM binding z-score,[6],3.68
same,PBM binding z-score,[7],1.44
same,PBM binding z-score,[8],2.39
